Results with a measured potency or affinity are listed apart. Activity calls are given as the source filed them.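 Rule for the calls: active = every repeat run showing a signal drop whose fitted half-maximal concentration is at most twice the top tested concentration; inconclusive = repeat runs disagree, or flat partial drop, or poor fit; inactive = the rest.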
Assay: HEK293T cytotoxicity, dose response, cytotoxicity control for miR-122 modulator project, cell-based, activator set, cherry-pick (AID 720690)

Structure (SMILES)	outcome
O=C(c1ccc(CNc2c(NC3CCCCC3)c(=O)c2=O)cc1)N1CCc2ccccc21	inactive
C=CCNC(=S)NNC(=O)Cn1c(-c2ccccc2)cc(=O)n2ncnc12	inactive
COc1ccc(C(=O)N2C[C@H]3[C@@H](c4ccccc42)[C@@H](CO)N3C(=O)Cc2ccccn2)cc1	inactive
c1ccc(CCCNCCCn2cnc3c(OCc4ccccc4)ncnc32)cc1	inactive
C[C@H]1CN([C@@H](C)CO)C(=O)c2cc(C#Cc3cccnc3)cnc2O[C@H]1CN(C)S(=O)(=O)c1ccccc1F	inactive
CCCCN(CCCC)C(=O)CN(C)S(=O)(=O)c1ccc2c(c1)n(C)c(=O)c(=O)n2C	inactive
COCC(=O)N(C)C[C@H]1Oc2cc(C#Cc3cccnc3)ccc2S(=O)(=O)N([C@@H](C)CO)C[C@H]1C	inactive
COc1ccc(-c2c(C(C)=O)c(C)nc3sc4c(c23)NC(c2ccccc2)NC4=O)cc1 (stereo unspecified)	inactive
CN1C(=O)c2cc(NC(=O)c3cccs3)ccc2OC[C@H]2O[C@H](CC(=O)NCCN3CCCCC3)CC[C@H]21	inactive
COC(=O)C[C@@H]1CC[C@@H]2[C@H](COc3ccc(NC(=O)c4ccc(F)c(F)c4)cc3C(=O)N2C)O1	inactive
CCCNC(=O)N1[C@H](CO)[C@@H](c2ccccc2)[C@H]1CNC(=O)c1ccccc1	inactive
C[C@H]1CN([C@@H](C)CO)S(=O)(=O)c2ccc(-c3ccc(C(=O)N(C)C)cc3)cc2O[C@H]1CN(C)C(=O)C1CCC1	inactive
COCCN(C[C@@H]1[C@H](c2ccccc2)[C@@H](CO)N1C(=O)C1CCC1)C(C)=O	inactive
CN1C(=O)c2cc(NC(=O)c3cccc(C(F)(F)F)c3)ccc2OC[C@H]2O[C@H](CC(=O)NCCN3CCCC3)CC[C@H]21	inactive
C/C=C/c1ccc2c(c1)O[C@H](CN(C)C(=O)Nc1cccc(F)c1)[C@H](C)CN([C@@H](C)CO)S2(=O)=O	inactive
C=CCc1ccccc1OCC(O)CN1CCN(CCN2C(=O)c3cccc4cccc(c34)C2=O)CC1 (stereo unspecified)	inactive
C[C@@H]1CN([C@@H](C)CO)S(=O)(=O)c2ccc(C#CC3(O)CCCC3)cc2O[C@@H]1CN(C)C(=O)c1cccnc1	inactive
COc1cccc(-c2csc(N3CCN(CC(=O)Nc4ccc5c(c4)OCO5)CC3)n2)c1	inactive
Cc1cc2n(n1)C(c1cn(-c3ccccc3)nc1C)Nc1c(C)cccc1-2 (stereo unspecified)	inactive
C[C@@H]1CN([C@@H](C)CO)C(=O)c2cc(NS(=O)(=O)c3ccc(F)cc3)ccc2O[C@@H]1CN(C)Cc1ccc(-c2ccccc2)cc1	inactive
COC(=O)C[C@@H]1CC[C@H]2[C@@H](COc3ccc(NC(=O)c4ccc(C(F)(F)F)cc4)cc3C(=O)N2C)O1	inactive
C[C@@H]1CN([C@@H](C)CO)C(=O)Cc2cc(NC(=O)Nc3ccc(C(F)(F)F)cc3)ccc2O[C@H]1CN(C)CC1CCCCC1	inactive
COC(=O)C[C@H]1CC[C@@H]2[C@H](COc3ccc(NC(=O)c4cccs4)cc3C(=O)N2C)O1	inactive
COCC(=O)NC[C@@H]1[C@H](c2ccc(C3=CCCC3)cc2)[C@@H](CO)N1C(=O)C1CC1	inactive
CCCN(C[C@@H]1N[C@@H](CO)[C@H]1c1ccc(-c2cccnc2)cc1)C(C)=O	inactive
CCOC(=O)C1CN(S(=O)(=O)c2ccccc2)CCN1S(=O)(=O)c1ccccc1 (stereo unspecified)	inactive

Structure (SMILES)	outcome
COCCN(C[C@H]1[C@@H](c2ccccc2)[C@H](CO)N1C(=O)C1CCC1)C(C)=O	inactive
CCCNC(=O)C[C@@H]1CC[C@@H]2[C@H](COc3ccc(NS(=O)(=O)c4ccccc4C)cc3C(=O)N2C)O1	inactive
CCNC(=O)CCC(=O)Nc1cc(Cl)ccc1C	inactive
C[C@@H]1CN([C@H](C)CO)C(=O)c2cc(-c3cncnc3)cnc2O[C@H]1CN(C)Cc1ccc(Oc2ccccc2)cc1	inactive
CCCC(=O)Nc1ccc2c(c1)C(=O)N(C)[C@@H]1CC[C@H](CC(=O)Nc3cn(C)nc3C)O[C@@H]1CO2	inactive
COC(=O)C[C@@H]1CC[C@@H]2[C@H](COc3ccc(NS(=O)(=O)c4ccc(F)cc4)cc3C(=O)N2C)O1	inactive
CCCC(=O)Nc1ccc2c(c1)C(=O)N(C)[C@@H]1CC[C@H](CC(=O)NCc3cccc(F)c3)O[C@H]1CO2	inactive
C[C@@H]1CN([C@@H](C)CO)S(=O)(=O)c2ccc(C3=CCCC3)cc2O[C@@H]1CN(C)C(=O)c1ccc(F)cc1	inactive
CC(C)C(=O)Nc1ccc2c(c1)C(=O)N(C)[C@H]1CC[C@H](CC(=O)Nc3cccc(F)c3)O[C@@H]1CO2	inactive
CO[C@@H]1CN(C)C(=O)c2ccc(NS(C)(=O)=O)cc2OC[C@H](C)N(C(=O)CN(C)C)C[C@@H]1C	inactive
CNC(=O)C[C@H]1CC[C@@H]2[C@H](COc3ccc(NC(=O)C(C)C)cc3C(=O)N2C)O1	inactive
CN1C(=O)c2cc(NC(=O)c3cc(F)cc(F)c3)ccc2OC[C@@H]2O[C@@H](CC(=O)O)CC[C@@H]21	inactive
CNC[C@@H]1Oc2cc(C#CC3CCCC3)ccc2S(=O)(=O)N([C@@H](C)CO)C[C@@H]1C	inactive
C/C=C/c1ccc([C@@H]2[C@@H](CO)N(S(C)(=O)=O)[C@H]2CN(C)C(=O)CC)cc1	inactive
COCC(=O)Nc1ccc2c(c1)C(=O)N(C)[C@@H]1CC[C@@H](CC(=O)NCCCN(C)C)O[C@@H]1CO2	inactive
Fc1ccc(CN2CCN(c3ncnc4scc(-c5ccc(F)cc5)c34)CC2)cc1	inactive
CC(=O)Nc1ccc2c(c1)C(=O)N(C)[C@@H]1CC[C@H](CC(=O)NC3CCCCC3)O[C@H]1CO2	inactive
CNC(=O)C[C@@H]1CC[C@@H]2[C@H](COc3ccc(NC(=O)Nc4ccc(Cl)cc4)cc3C(=O)N2C)O1	inactive
CO[C@@H]1CN(C)C(=O)c2ccc(NC(=O)Nc3ccc(C(F)(F)F)cc3)cc2OC[C@H](C)NC[C@H]1C	inactive
O=C(N[C@H]1CC[C@H](CCn2cc(C3(O)CCCC3)nn2)O[C@H]1CO)c1ccccc1F	inactive
CCN(C[C@@H]1[C@@H](c2ccccc2)[C@@H](CO)N1C(=O)COC)S(C)(=O)=O	inactive
C/C=C/c1ccc([C@H]2[C@@H](CO)N(C(=O)C3CC3)[C@H]2CNC(=O)NC(C)C)cc1	inactive
Cc1nn(C)cc1NC(=O)C[C@H]1CC[C@H]2[C@H](COc3ccc(NC(=O)c4cccc(F)c4)cc3C(=O)N2C)O1	inactive
COCC(=O)N1[C@H](CO)[C@@H](c2ccccc2)[C@H]1CN(C)C(=O)c1ccncc1	inactive
Cc1ccc(C(=O)n2nc(-c3ccccc3)nc2NCc2ccco2)cc1	inactive
O=C(Nc1ncc(Cc2cccc(C(F)(F)F)c2)s1)c1ccc(-c2cccc([N+](=O)[O-])c2)o1	inactive

Structure (SMILES)	outcome
CNC(=O)C[C@@H]1CC[C@@H]2[C@@H](COc3ccc(NC(=O)c4ccccc4F)cc3C(=O)N2C)O1	inactive
CN1C(=O)c2cc(NC(=O)c3cccc(F)c3)ccc2OC[C@H]2O[C@H](CC(=O)NC3CCC3)CC[C@H]21	inactive
CN1C(=O)c2cc(NC(=O)c3cccc(F)c3)ccc2OC[C@@H]2O[C@@H](CC(=O)O)CC[C@H]21	inactive
C[C@@H]1CN([C@H](C)CO)S(=O)(=O)c2ccc(C3=CCCCC3)cc2O[C@@H]1CN(C)C(=O)Cc1ccncc1	inactive
CC(=O)N1[C@H](CN(C)S(=O)(=O)c2ccccc2)[C@H](c2ccccc2)[C@@H]1CO	inactive
C/C=C/c1ccc([C@H]2[C@@H](CO)N(C(=O)NC(C)C)[C@H]2CN(C)C(=O)CC)cc1	inactive
CCNC(=O)C[C@@H]1CC[C@@H]2[C@H](COc3ccc(NC(=O)Nc4cccc(Cl)c4)cc3C(=O)N2C)O1	inactive
COc1ccc(C(C#N)Nc2ccc(C)cc2)cc1 (stereo unspecified)	inactive
O=c1c2c3c(sc2nc2n1CCC2)CCCC3	inactive
C[C@@H]1CN([C@H](C)CO)C(=O)c2cc(NC(=O)Nc3ccc(C(F)(F)F)cc3)ccc2O[C@@H]1CN(C)CC1CCCCC1	inactive
CN1C(=O)c2cc(NC(=O)c3cccc(F)c3)ccc2OC[C@H]2O[C@@H](CC(=O)NC3CCC3)CC[C@H]21	inactive
CCCC(=O)Nc1ccc2c(c1)C(=O)N(C)[C@@H]1CC[C@@H](CC(=O)NCC(F)(F)F)O[C@H]1CO2	inactive
CCCC(=O)Nc1ccc2c(c1)C(=O)N(C)[C@@H]1CC[C@H](CC(=O)NCCOC)O[C@H]1CO2	inactive
CN(C)C(=O)C[C@@H]1CC[C@@H]2[C@@H](COc3ccc(NC(=O)C4CC4)cc3C(=O)N2C)O1	inactive
COc1ccc(-c2c(C)nn3c(N)c(-c4ccccc4)cnc23)cc1OC	inactive
CCNC(=O)C[C@H]1CC[C@H]2[C@H](COc3ccc(NS(C)(=O)=O)cc3C(=O)N2C)O1	inactive
COC(=O)C[C@H]1CC[C@H]2[C@H](COc3ccc(NC(=O)c4cscn4)cc3C(=O)N2C)O1	inactive
CCCC#Cc1ccc2c(c1)O[C@H](CN(C)C(=O)c1ccncc1)[C@H](C)CN([C@@H](C)CO)S2(=O)=O	inactive
OCc1ccc(-c2nn(Cc3ccccc3)c3ccccc23)o1	inactive
CCC(=O)N1[C@H](CO)[C@H](c2ccccc2)[C@@H]1CN(CC)C(=O)c1ccccc1	inactive
CNC(=O)C[C@H]1CC[C@H]2[C@H](COc3ccc(NC(=O)c4cccc(OC)c4)cc3C(=O)N2C)O1	inactive
C[C@@H]1CN([C@H](C)CO)S(=O)(=O)c2ccc(C3=CCCC3)cc2O[C@@H]1CN(C)C(=O)Cc1ccncc1	inactive
Cc1cccc(NC(=O)C[C@H]2CC[C@H]3[C@@H](COc4ccc(NC(=O)NC(C)C)cc4C(=O)N3C)O2)c1	inactive
CC(C)(C)c1cc(NCCCn2ccnc2)n2ncc(-c3ccc(Cl)cc3)c2n1	inactive

Reference: PubChem BioAssay AID720690 (Broad Institute, 2013)
